# Measured values: the supplement of paper PMC8975748
# Where a name gives a salt, the structure may show the parent alone.
# Experiments:
# [1] = test system: Saccharomyces cerevisiae BY4741 SeMeCo community; assay: z-score of subpopulation abundance vs DMSO median, subpopulation auxotrophic for M; higher = larger share of this subpopulation than in DMSO controls; settings: 10 µM; 24 h; SM minimal medium; subpopulation (auxotrophy): M
# How it was run: (§1)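 Scoring was based on each subpopulation's abundance, expressed as a z-score against the vehicle-well median. A Saccharomyces cerevisiae BY4741 community with four plasmids, each restoring one auxotrophy and encoding a distinct fluorescent protein, was pre-grown overnight to OD600 1.0, diluted to 0.3, and added at 70 µl to 384-well plates acoustically predosed with library drugs (10 µM final). It then grew 24 h in minimal SM medium before paraformaldehyde fixation and automated confocal microscopy, with single-auxotroph fluorescent strains setting thresholds and autofluorescence correction.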
# [2] = test system: Saccharomyces cerevisiae BY4741 SeMeCo community; assay: z-score of subpopulation abundance vs DMSO median, subpopulation auxotrophic for L; higher = larger share of this subpopulation than in DMSO controls; settings: 10 µM; 24 h; SM minimal medium; subpopulation (auxotrophy): L
# How it was run: as §1
# [3] = test system: Saccharomyces cerevisiae BY4741 SeMeCo community; assay: z-score of subpopulation abundance vs DMSO median, subpopulation auxotrophic for U; higher = larger share of this subpopulation than in DMSO controls; settings: 10 µM; 24 h; SM minimal medium; subpopulation (auxotrophy): U
# How it was run: as §1
# [4] = test system: Saccharomyces cerevisiae BY4741 SeMeCo community; assay: z-score of subpopulation abundance vs DMSO median, subpopulation auxotrophic for LU; higher = larger share of this subpopulation than in DMSO controls; settings: 10 µM; 24 h; SM minimal medium; subpopulation (auxotrophy): LU
# How it was run: as §1
# [5] = test system: Saccharomyces cerevisiae BY4741 SeMeCo community; assay: z-score of subpopulation abundance vs DMSO median, subpopulation auxotrophic for LM; higher = larger share of this subpopulation than in DMSO controls; settings: 10 µM; 24 h; SM minimal medium; subpopulation (auxotrophy): LM
# How it was run: as §1
# [6] = test system: Saccharomyces cerevisiae BY4741 SeMeCo community; assay: z-score of subpopulation abundance vs DMSO median, subpopulation auxotrophic for HU; higher = larger share of this subpopulation than in DMSO controls; settings: 10 µM; 24 h; SM minimal medium; subpopulation (auxotrophy): HU
# How it was run: as §1
# [7] = test system: Saccharomyces cerevisiae BY4741 SeMeCo community; assay: z-score of subpopulation abundance vs DMSO median, subpopulation auxotrophic for UM; higher = larger share of this subpopulation than in DMSO controls; settings: 10 µM; 24 h; SM minimal medium; subpopulation (auxotrophy): UM
# How it was run: as §1
# [8] = test system: Saccharomyces cerevisiae BY4741 SeMeCo community; assay: z-score of subpopulation abundance vs DMSO median, subpopulation auxotrophic for HL; higher = larger share of this subpopulation than in DMSO controls; settings: 10 µM; 24 h; SM minimal medium; subpopulation (auxotrophy): HL
# How it was run: as §1
# [9] = test system: Saccharomyces cerevisiae BY4741 SeMeCo community; assay: z-score of subpopulation abundance vs DMSO median, subpopulation auxotrophic for HLU; higher = larger share of this subpopulation than in DMSO controls; settings: 10 µM; 24 h; SM minimal medium; subpopulation (auxotrophy): HLU
# How it was run: as §1
# [10] = test system: Saccharomyces cerevisiae BY4741 SeMeCo community; assay: z-score of subpopulation abundance vs DMSO median, subpopulation auxotrophic for HLM; higher = larger share of this subpopulation than in DMSO controls; settings: 10 µM; 24 h; SM minimal medium; subpopulation (auxotrophy): HLM
# How it was run: as §1
# [11] = test system: Saccharomyces cerevisiae BY4741 SeMeCo community; assay: z-score of subpopulation abundance vs DMSO median, subpopulation auxotrophic for HUM; higher = larger share of this subpopulation than in DMSO controls; settings: 10 µM; 24 h; SM minimal medium; subpopulation (auxotrophy): HUM
# How it was run: as §1
# [12] = test system: Saccharomyces cerevisiae BY4741 SeMeCo community; assay: z-score of subpopulation abundance vs DMSO median, subpopulation auxotrophic for LUM; higher = larger share of this subpopulation than in DMSO controls; settings: 10 µM; 24 h; SM minimal medium; subpopulation (auxotrophy): LUM
# How it was run: as §1
# [13] = test system: Saccharomyces cerevisiae BY4741 SeMeCo community; assay: z-score of prototroph abundance vs DMSO median; higher = larger share of this subpopulation than in DMSO controls; settings: 10 µM; 24 h; SM minimal medium; subpopulation (auxotrophy): Prototroph
# How it was run: as §1
# [14] = test system: Saccharomyces cerevisiae BY4741 SeMeCo community; assay: z-score of subpopulation abundance vs DMSO median, subpopulation auxotrophic for H; higher = larger share of this subpopulation than in DMSO controls; settings: 10 µM; 24 h; SM minimal medium; subpopulation (auxotrophy): H
# How it was run: as §1
# [15] = test system: Saccharomyces cerevisiae BY4741 SeMeCo community; assay: z-score of subpopulation abundance vs DMSO median, subpopulation auxotrophic for HM; higher = larger share of this subpopulation than in DMSO controls; settings: 10 µM; 24 h; SM minimal medium; subpopulation (auxotrophy): HM
# How it was run: as §1
# [16] = test system: Saccharomyces cerevisiae BY4741 SeMeCo community; assay: z-score of subpopulation abundance vs DMSO median, subpopulation auxotrophic for HLUM; higher = larger share of this subpopulation than in DMSO controls; settings: 10 µM; 24 h; SM minimal medium; subpopulation (auxotrophy): HLUM
# How it was run: as §1
Compound,z-score of subpopulation abundance [1],z-score of subpopulation abundance [2],z-score of subpopulation abundance [3],z-score of subpopulation abundance [4],z-score of subpopulation abundance [5],z-score of subpopulation abundance [6],z-score of subpopulation abundance [7],z-score of subpopulation abundance [8],z-score of subpopulation abundance [9],z-score of subpopulation abundance [10],z-score of subpopulation abundance [11],z-score of subpopulation abundance [12],z-score of prototroph abundance [13],z-score of subpopulation abundance [14],z-score of subpopulation abundance [15],z-score of subpopulation abundance [16]
CC(=O)[C@@]1(O)CC[C@H]2[C@@H]3C[C@H](C)C4=CC(=O)CC[C@]4(C)[C@H]3CC[C@@]21C [Medroxyprogesterone],0.07,0.51,0.2,0.44,0.45,0.01,-0.35,0.3,1.06,0.49,-0.08,0.93,,,,
C[N+]1(C)CCC(=C(c2ccccc2)c2ccccc2)CC1 [Diphemanil Methylsulfate],1.5,-0.56,0,-0.26,0.34,,0.25,-0.17,-0.19,-0.02,0.68,0.41,-0.15,-0.27,0.58,-0.18
COc1cc([C@@H]2c3cc4c(cc3[C@@H](O[C@@H]3O[C@@H]5CO[C@@H](c6cccs6)O[C@H]5[C@H](O)[C@H]3O)[C@H]3COC(=O)[C@H]23)OCO4)cc(OC)c1O [Teniposide],1.05,1.6,0.19,0.76,1.46,1.34,0.67,,2.62,1,1.08,,-1.62,0.91,0.99,
CCOC(=O)C1=C(COCCN)NC(C)=C(C(=O)OC)C1c1ccccc1Cl (stereo not given) [Amlodipine Besylate],5.2,2.94,-6.89,-6.85,6.36,-7.3,-8.17,4.37,-3.58,5.98,-6.15,-4.74,,3.81,4.12,-1.58
C[C@@H](NCCCc1cccc(C(F)(F)F)c1)c1cccc2ccccc12 [Cinacalcet HCl],0.31,2.8,,0.1,3.33,-1.71,-0.3,1.05,-0.17,0.67,-0.21,2.57,,0.26,0.25,1.57
CCOC(=O)c1ccc(N)cc1 [Benzocaine hydrochloride],-1.03,-0.9,1.42,0.5,-0.93,0.87,0.51,0,-0.85,-0.46,0.44,0.12,-0.32,-0.31,-0.65,0.01
C=C1CCN([C@H](C)[C@](O)(Cn2cncn2)c2ccc(F)cc2F)CC1 [Efinaconazole],2.69,0.13,-0.68,-1.98,2.18,,16.2,11.6,3,10.7,7.05,7.49,-9.55,11.9,3.94,
CN(C)C(=O)COC(=O)Cc1ccc(OC(=O)c2ccc(NC(=N)N)cc2)cc1 [Camostat Mesilate],-0.25,0.34,-0.37,-0.08,-0.5,-0.36,-0.43,-0.35,-0.87,-0.36,-0.25,-0.84,0.66,,-0.32,
Nc1c(CC(=O)O)cccc1C(=O)c1ccccc1 [Amfenac Sodium Monohydrate],0.25,-0.33,0.11,-0.63,0.25,-0.95,-0.16,-0.27,0.63,2.36,0.74,,0.49,,1.16,0.57
CCCCCOc1ccccc1/C(=C\SC)n1ccnc1 [Neticonazole Hydrochloride],-1.87,-1.5,-1.45,-2.84,-1.01,6.23,14.5,,2.52,23.8,6.29,3.33,-8.79,16.5,3.53,13
O=C1C(=O)c2ccccc2C(O)=C1C1CCC(c2ccc(Cl)cc2)CC1 (stereo not given) [Atovaquone],-0.46,1.54,-0.2,0.47,,0.94,0.03,1.12,1.94,0.84,0.71,1.22,-0.82,1.46,,0.68
CN(C)CCCC1(c2ccc(F)cc2)OCc2cc(C#N)ccc21 (stereo not given) [Citalopram HBr],-0.6,-0.17,1.58,0.92,-0.05,0.64,0.83,-0.06,0.43,0.45,0.08,-0.03,-0.34,0.36,,1.38
Clc1ccc(C(Cn2ccnc2)OCc2ccc(Sc3ccccc3)cc2)c(Cl)c1 (stereo not given) [Fenticonazole Nitrate],-13.8,4.64,4.22,4.88,-5.38,28.7,-3.35,62.4,14.8,30.4,4.77,-1.04,-13.4,25,-6.61,109
CC(=O)C1C(=O)C=C(C)OC1=O (stereo not given) [Sodium dehydroacetate],0.37,1.59,1.63,2.06,0.56,0.24,,0.4,1.27,0.13,-0.21,1.14,,-1.35,0.2,
